Compound activity deposited in PubChem BioAssay by National Center for Advancing Translational Sciences (NCATS).
Shown are actives, neighbours in structure and some others; about 4% of the full set was active somewhere.
Bst PK mod: modulators of Bacillus stearothermophilus pyruvate kinase; purified pyruvate kinase, luminescence ATP production; ribose 5-phosphate activator present at AC10; Potency, µM; 51,000 tested, 1.2% active; in the data active = potency below about 11 µM; inconclusive = mostly about 12 µM to 25 µM;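 the screen sought inhibitors and activators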;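 note: scaled between full activation by ribose 5 phosphate and full inhibition by luteolin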
Casp7 inh: allosteric or competitive inhibitors of human caspase-7; Potency, µM (top dose mostly 57.5 µM), for inactives: at the highest dose activity change, negative = inhibition, most hits filed as inhibitors; 75,000 tested, 0.02% active; recombinant caspase-7, Ac-DEVD-AFC fluorescence rate; AID 889; P55210; active = well fitted inhibition curve with a large enough effect in the main read-out, with a control signal flat, not every such curve was filed as active; inconclusive = small, poorly fitted or top-dose-only effect, or a change in a side signal; note: % of control where 0% means no effect
Luciferase inh: inhibitors of firefly luciferase; P08659; purified firefly luciferase, luminescence, 8 min; Potency, µM (highest dose often 57.1 µM), for the others: top-dose activity change, negative = inhibition, actives largely listed as inhibitors; 72,000 tested, 2.2% active; note: % is set by controls: 0 for no effect and ±100 for the full control effect; nearly all actives have a fitted effect of over 40% in size
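Here, luciferase activity is measured as luminescence following an 8 min room-temperature reaction at 10 uM ATP, pH 7.2. Every library sample is titrated.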
Tau filament bind: tau filament binding; recombinant tau filaments, thioflavin S fluorescence, 15 h; filaments grown with octadecylsulfate alongside compound; Potency, µM (doses to about 57.1 µM), for the others: top-dose activity change, negative = inhibition; 71,000 tested, 2% active;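 note: % is set by controls: 0 for no effect and ±100 for the full control effect; actives lower thioflavin S fluorescence by blocking filaments or displacing dye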
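Assay mix: 1 uM His-tagged tau, 30 uM sodium octadecylsulfate, thioflavine S dye in HEPES/NaCl/DTT buffer. Compound is added prior to the inducer. Fluorescence after 15 h at 37 C.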
Caspase-1 inhib: allosteric or competitive inhibitors of human caspase-1. 75,000 tested, 0.03% active. Potency, µM (series often up to 57.5 µM), without a hit: top-dose activity change, negative = inhibition, actives largely listed as inhibitors. AID 900. Caspase-1 enzyme, Ac-WEHD-AFC fluorogenic rate. P29466;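 note: plate controls were vehicle for no effect and no substrate for full effect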
Active calls of the source: *; i = inactive; ? = inconclusive; . = no result given; [ ] = dose if it differs, or a comment. Unless noted, calls come from the whole dose curve; as a rule, active = well fitted curve in the direction sought with a large enough effect; inconclusive = small, poorly fitted or top-dose-only effect, or another doubt; inactive = no such curve, though single readings can be large; an effect the other way counts as inactive or inconclusive. Potency is the fitted concentration of half-maximal effect.

SMILES	Bst PK mod	Casp7 inh	Luciferase inh	Tau filament bind	Caspase-1 inhib
Cc1ccc(CNc2ccc3c(c2)OCO3)cc1	>57	?	-8.8%	193.0%	?
Cc1cc(N2CCOCC2)c2c(N)c(Br)cc(C)c2n1	.	-2.5%	0.0%	3.16µM*	-5.2%
Cc1nn(-c2nc3ccccc3s2)c(N)c1Sc1ccc(F)cc1	>57	-1.1%	0.7%	10.1%	-1.7%
Cc1cnc(C(=O)Nc2cccc3cccnc23)cn1	>57	0.8%	0.0%	-11.0%	4.5%
c1ccc(Cc2ccc(OCCn3cncn3)cc2)cc1	>57	-0.6%	-1.0%	-11.7%	-0.6%
Cc1ccc(-n2ncc3c(N4CCN(c5ccccc5)CC4)ncnc32)c(C)c1	>25.6	.	-0.9%[25.5 µM]	.	.
Clc1ccc(OCc2nc(-c3ccncc3)no2)c(Br)c1	.	-6.3%	7.94µM*	90.8%	-3.4%
CNc1nc(-c2cccnc2)nc2ccccc12	.	-3.2%	0.9%[2.29 µM]	-4.3%	-1.3%
CCCCNC(=O)C(C#N)c1nc2ccccc2nc1N1CCN(Cc2ccc3c(c2)OCO3)CC1 (centres undefined)	>25.6	.	-0.8%[25.5 µM]	.	.
Cc1cc(NCCCn2ccnc2)n2nc(-c3ccc(F)cc3)cc2n1	?	-1.9%	12.6µM*	22.9%	-1.3%
Cc1ccc(NC(=O)CSCC(N)=O)cc1C	>57	?	-26.6%	3.16µM*	?
CCCCNC(=O)c1cc2c(=O)n3cccc(C)c3nc2n(CCN2CCOCC2)c1=N	>57	?	2.1%	?	.
CCC(C)COC(=O)C(C#N)c1nc2ccccc2nc1N1CCCCC1 (centres undefined)	>57	-8.1%	3.8%	-21.2%	-5.5%
CCCCN1c2ccccc2N(CCCO)c2cc(C)nnc21	.	-2.3%	15.8µM*	2.8%	2.3%
N#Cc1cc2sc3nc4ccccc4n3c2cc1C#N	>57	-3.4%	0.0%	2.9%	-1.0%
COc1ccc(-c2cc3nc(C)cc(NCCO)n3n2)cc1	?	-2.0%	?	1.2%	-3.8%
COc1ccccc1CNc1ncnc2ccc(-c3ccoc3)cc12	.	-5.3%	-2.1%[2.29 µM]	52.9%	-4.2%
Cc1ccc2oc(-c3cccc(NC(=O)C4CCCO4)c3)nc2c1 (centres undefined)	i	2.8%	20µM*	6.3%	-0.5%
C=N[C@H](C(=O)N[C@@H]1C(=O)N2[C@@H]1SC(C)(C)[C@@H]2C(=O)O)c1ccccc1	.	-0.4%[25.7 µM]	10.9%[25.5 µM]	-10.8%[25.6 µM]	-1.2%[25.7 µM]
Cc1cc2oc3c(c(=O)c2cc1C)C(c1ccc(C(C)C)cc1)N(CCCN1CCOCC1)C3=O (centres undefined)	.	1.0%	1.2%	3.98µM*	-0.2%
C[C@@H]1CC2(OC[C@]3(C)O[C@H]23)O[C@H]2C[C@@]3(C)[C@@H]4CC[C@H]5C(C)(C)C(O[C@@H]6OC[C@@H](O)[C@H](O)[C@H]6O)CC[C@@]56C[C@@]46CC[C@]3(C)[C@@H]12 (some centres undefined)	.	-12.2%	.	7.9%	-3.8%
COc1cccc(-c2nn(-c3ccccc3)cc2CO)c1	.	0.8%	-26.5%	-16.4%	4.2%
Cc1nc(NCc2ccccc2)[nH]c(=O)c1CCC(C)C	>57	-0.7%	2.1%	15.8µM*	-2.2%
Oc1c(C=Nc2cccnc2)sc2ccccc12	11.4*	.	12.6µM*	.	.
CCc1ccc2c(c1)[C@]1(C(=O)N2)[C@@H]2C(=O)N(Cc3ccccc3)C(=O)[C@@H]2[C@@H]2CCCN21	>57	-17.4%	0.9%	20µM*	-3.1%
SMILES	Bst PK mod	Casp7 inh	Luciferase inh	Tau filament bind	Caspase-1 inhib
COc1ccc(NC(=O)c2c(OC)cccc2OC)c(OC)c1	>57	0.0%	-2.0%	15.8µM*	-1.1%
O=C(Nc1cccc(F)c1)N1CCC2(CC1)CCN(C(=O)c1cc(C(F)(F)F)cc(C(F)(F)F)c1)CC2	.	-0.9%	0.6%[11.4 µM]	5.0%	-0.3%
Cc1ccc2oc3c(c(=O)c2c1)C(c1cccc(Cl)c1)N(CCCN1CCOCC1)C3=O (centres undefined)	.	-5.9%	4.1%	12.6µM*	.
Cc1cccc(OCC(=O)Nc2cc(C)ccc2O)c1	>57	-2.4%	-4.1%	4.0%	-0.6%
COc1ccc(CNc2ncnc3ccc(-c4ccc5c(c4)OCO5)cc23)c(OC)c1	.	-3.4%	0.1%[2.29 µM]	79.8%	-2.4%
COc1ccc(N(C)S(=O)(=O)c2ccc3c(c2)CCC(=O)N3)cc1	>57	-1.4%	4.5%	-5.7%	-0.4%
c1ccc2c(-c3nc(-c4ccncc4)no3)cccc2c1	>11.4	-3.4%	-17.6%	66.9%	-2.8%
COC(=O)Cc1c(C)nc2nc(-c3ccc(OC)cc3)[nH]n2c1=O	.	0.3%	12.6µM*	-3.4%	-1.0%
CN(C)c1ccc(-c2ccc3ncnc(N(C)C)c3c2)cc1	.	?	0.0%[2.29 µM]	5.01µM*	.
COCCn1c(=O)c(-c2cc(F)cc(F)c2)nc2cnc(Oc3ccccc3)nc21	.	?	1.1%[11.4 µM]	?	.
CSc1nc2ccc(NC(=O)C3CCCO3)cc2s1 (centres undefined)	i	-0.2%	25.1µM*	-8.2%	-0.1%
O=C(O)CCCC(=O)Nc1cccc(-c2nc3ccccc3[nH]2)c1	.	-1.0%	20µM*	-4.0%	-1.0%
COc1ccc(NC2c3ncccc3C(=O)N2Cc2ccccc2)c(OC)c1 (centres undefined)	>57	-1.1%	1.6%	15.8µM*	1.6%
CC(C)(C)n1ncc2c(=O)n(CC(=O)NCc3ccccc3Cl)cnc21	.	-6.5%	25.1µM*	4.6%	-0.2%
CC(=O)c1ccc2c3c(ccc(O)c13)CC2	.	-0.9%	-2.1%	3.98µM*	-2.3%
COCCn1c(=O)c(-c2cc(F)cc(F)c2)nc2cnc(Oc3ccc(OC)cc3)nc21	.	?	0.9%[11.4 µM]	15.8µM*	?
C/C(=C\C(=O)Nc1nccs1)c1ccccc1	i	-0.8%	25.1µM*	7.3%	3.6%
CCCN(CCC)c1nc2ccccc2nc1C(C#N)C(=O)OCCOC (centres undefined)	>57	?	0.1%	1.26µM*	.
CCn1c(C)nc2cc(C(=O)OC(C(F)(F)C(F)F)C(F)(F)C(F)F)ccc21	.	-7.1%	20µM*	22.4%	-5.8%
Cc1ccc(C(C)C)c(OCCNc2nc3c(c(=O)n(C)c(=O)n3C)n2C)c1	>11.4	.	0.5%[25.5 µM]	.	.
CCOC(=O)N1CCN(C(=O)c2cc(-c3ccc(OCC)cc3)nc3ccccc23)CC1	1.06*	-1.5%	0.794µM*	-6.8%	-2.6%
O=C(c1cc(-c2ccccc2)nc2ccccc12)N1CCOCC1	.	0.3%	-7.5%	-3.9%	-6.8%
COc1cc(NC(=O)C(C)C)ccc1NC(=O)c1ccco1	.	0.6%	20µM*	1.3%	-0.5%
CC1CN2C(CCC(C)C2c2ccc(Br)cc2)C(=O)O1 (centres undefined)	.	1.2%[11.5 µM]	.	.	0.6%[11.5 µM]
